Assay outcomes (PubChem)
TDP1 cell noCPT – qHTS for Inhibitors of human tyrosyl-DNA phosphodiesterase 1 (TDP1): qHTS in cells in absence of CPT. DT40 Tdp1-/- hTDP1 cells, no CPT, ATP luminescence, 48 h. Potency, µM (highest dose often 46.2 µM), inactives show at the top dose activity change, negative = growth inhibition, most hits filed as inhibitors. 420,000 tested, 15% active. AID 686978, 2013; also: % is scaled to controls: 0 for no effect and ±100 for the full control effect; nearly all actives have a fitted effect of over 55% in size
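Chicken DT40 Tdp1-/- cells complemented with human TDP1, screened without camptothecin (DMSO vehicle only), 400 cells/well. Compounds pin-transferred, cells incubated at 37 °C for at least 48 hr. Growth read as ATP-dependent luminescence (CellTiter-Glo, 30 min at RT).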
TDP1 block – inhibitors of human tyrosyl-DNA phosphodiesterase TDP1; Q9NUW8; recombinant TDP1, AlphaScreen DNA substrate cleavage; Potency, µM (highest dose often 130 µM), for the others: at the highest dose activity change, negative = inhibition, actives largely listed as inhibitors; 350,000 tested, 0.28% active; also: % is scaled to controls: 0 for no effect and ±100 for the full control effect; nearly all actives have a fitted effect of over 40% in size
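E. coli-derived human Tdp1, 1 nM final. Cpd preinc 15 min RT; substrate 15 nM final, 5 min RT; AS bead mix 10 ug/ml final, 10 min RT. Signal loss = tyrosine-FITC cleavage. No-enzyme wells = max signal.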
DT40 TDP1 CPT – DT40-hTDP1 cell growth loss with CPT. chicken DT40 Tdp1-/-;hTDP1 cells + 20 nM CPT, ATP luminescence, 48 h. Potency, µM (series often up to 46.2 µM), without a hit: at the highest dose activity change, negative = growth inhibition, usual class: inhibitors. 420,000 tested, 12% active; also: % is scaled to controls: 0 for no effect and ±100 for the full control effect; nearly all actives have a fitted effect of over 55% in size
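Chicken DT40 Tdp1-/- cells complemented with human TDP1, 400 cells/well, exposed to compounds plus 20 nM camptothecin for at least 48 h at 37 C; viability read as ATP content by CellTiter-Glo luminescence.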
ClpP mod – qHTS Assay for Activators of ClpP. ATP-dependent Clp protease proteolytic subunit (Bacillus subtilis (strain 168)), P80244. purified B. subtilis ClpP, FRET peptide cleavage, 20 min. Potency, µM (highest dose often 57.5 µM), inactives show top-dose activity change, negative = active. 340,000 tested, 1.9% active; active = well fitted falling curve with a large enough effect; inconclusive = small, poorly fitted or top-dose-only effect; inactive = no such curve, though single readings can be large or run the other way; also: the source files actives as falling curves though it sought activators and does not explain the sign; nearly all actives have a fitted effect of over 65% in size
Target sequence (P80244 whole entry, looked up): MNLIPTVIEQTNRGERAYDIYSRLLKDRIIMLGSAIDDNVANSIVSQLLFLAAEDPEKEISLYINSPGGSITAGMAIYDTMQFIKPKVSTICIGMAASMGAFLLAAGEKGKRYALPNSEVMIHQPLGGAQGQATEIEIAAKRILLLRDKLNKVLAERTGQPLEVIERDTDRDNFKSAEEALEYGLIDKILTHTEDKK
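FRET quenching reversal measured ClpP activation: 10 microg/mL B. subtilis ClpP at pH 8 with the FRET-FV decapeptide, read at 430 nm after 320 nm excitation. The 20-min minus 0-min signal was scaled between DMSO/no-enzyme wells and ADEP (5.8 microM final).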
An asterisk follows results filed as active; ? = inconclusive; · = not tested or not shown; ! = repeats disagree; [ ] = remark or other dose. Most compounds without a hit are left out; they make up all but 17% or so of the library. Unless noted, calls follow the shape of the dose curve; as a rule, active = well fitted curve in the direction sought with a large enough effect; inconclusive = small, poorly fitted or top-dose-only effect, or another doubt; inactive = no such curve, though single readings can be large; an effect the other way counts as inactive or inconclusive. Potency is read from the fitted curve at half-maximal effect.

SMILES | TDP1 cell noCPT | TDP1 block | DT40 TDP1 CPT | ClpP mod
COc1ccc(C2=NOC(C(=O)NCc3ccco3)C2)cc1 (centres undefined) | 2.8µM* | 2% | 4µM* | 1%
CCN(CC)C(=O)[C@H]1C[C@H](CC(=O)NCc2ccco2)C(=O)N2CCc3c([nH]c4cc(-c5ccco5)ccc34)[C@]12C | ? | 7%[56.1 µM] | ? | 4%
CCOC(=O)/C(C#N)=C/c1c(N2CCN(c3ccc(OC)cc3)CC2)nc2c(C)cccn2c1=O | ? | · | ? | 32µM*
Cc1cccc(C=CC(=O)c2ccccc2)c1 | 23µM* | · | ? | 0%
CCCCN(C)CCCNC(=O)Cn1ncc2c3ccccc3n(Cc3ccccc3F)c2c1=O | 13µM* | 0% | 13µM* | ?
CCN(CC)c1ccc(/C=N\NC(=O)c2cccc3cc[nH]c23)cc1 | 2.9µM* | 4% | 5.2µM* | -1%
C=CCn1c(=O)c2ccccc2n2c(SCC(=O)Nc3sc(C(=O)N(CC)CC)c(C)c3C(=O)OCC)nnc12 | 15µM* | -3% | 23µM* | -25%
O=S(=O)(NCCCNS(=O)(=O)c1c(F)cccc1F)c1ccc2c(c1)OCCO2 | · | 0% | · | ·
CC(C)(C)OC(=O)N1CCC[C@H]1C(=O)N/N=C/c1cccc2nccnc12 | ? | 1% | -19% | -1%
CCc1nn(CC(=O)NCCCN(C)Cc2ccccc2)c(=O)c2cc3sc(C)cc3n12 | -62% | 0% | ? | -4%
CCOC(=O)c1c2c(n(Cc3ccccc3)c1C)C(=O)C(=O)c1ccccc1-2 | 1.2µM* | · | 0.58µM* | 1%
COC1CCCN(C(=O)c2ccc3nc(Cc4cccc(Cl)c4)oc3c2)C1 (centres undefined) | ? | 2% | -2% | ·
O=[N+]([O-])c1cc(C(F)(F)F)ccc1NCCCCNS(=O)(=O)c1ccc2ccccc2c1 | 23µM* | 9% | 21µM* | -1%
Cc1ccc(NC(=O)c2ccc(C)c(S(=O)(=O)N3CCCCCC3)c2)cc1 | · | 4% | · | 0%
CC(=O)Nc1cccc(C(=O)Nc2ccc(S(=O)(=O)N3CCCCC3)cc2)c1 | 15µM* | 5% | ? | 1%
CN(C)CC(O)CN1C(=O)N(CN2C(=O)N(CC(O)CN(C)C)C(=O)C2(C)C)C(C)(C)C1=O (centres undefined) | 3% | 0% | 7% | ·
O=C(N/N=C/C=C/c1ccccc1)c1ccncc1 | 21µM* | 3% | ? | 1%
COc1cccc(OC)c1C(=O)N1CCNCC1 | -5% | · | -24% | ?
Cc1nc(-c2cccc(NC(=O)c3ccc(-n4cccn4)cc3)c2)cs1 | 10µM* | 1% | 15µM* | 11%
CCn1nc(C)cc1C(=O)Sc1cccc(Cl)c1 | 4.1µM* | -1% | 3.7µM* | ·
Cc1ccc(-c2nnc(Nc3ccc(C(=O)N(C)C)cc3)c3ccccc23)cc1S(=O)(=O)N(C)C | 10µM* | -4%[12.3 µM] | 23µM* | -2%
CCOC(=O)[C@]12CCCC=C1N(Cc1ccccc1)C(=O)[C@H](CC(=O)NCc1ccc(C)o1)C2 | ? | · | ? | 2%
O=S1(=O)N[C@@H](CC2CCCCC2)COc2cc(Br)ccc21 | ? | · | 15µM* | -4%
COC(=O)[C@@]12C[C@@H](CC(=O)N3CCN(C(=O)C4CC4)CC3)C(=O)N(Cc3ccco3)C1=CCC(C)(C)C2 | ? | · | ? | 0%
O=c1[nH]c2cc3ccccc3cc2nc1-c1nnnn1Cc1ccccc1 | 23µM* | · | ? | 0%
SMILES | TDP1 cell noCPT | TDP1 block | DT40 TDP1 CPT | ClpP mod
CCN(CC)C(=O)[C@H]1C[C@H](CC(=O)NCc2cccc(C(F)(F)F)c2)C(=O)N2CCc3c([nH]c4cc(-c5ccco5)ccc34)[C@]12C | ? | 5%[56.1 µM] | ? | 3%
CN(C)c1ccc(/C=C/c2c([N+](=O)[O-])c(=O)n(C)c(=O)n2C)cc1 | 1% | · | 2% | -13%
CCc1nc2ccc(C(=O)NCCc3c[nH]c4ccccc34)cn2c1N(C)Cc1ccc(N(C)C)cc1 | ? | · | ? | -4%
Oc1cccc(Nc2c3ccccc3nc3ccccc23)c1 | 1.8µM* | · | 1.2µM* | 5%
COc1cc(-c2nnc(COC(=O)C3c4ccccc4Oc4ccccc43)o2)cc(OC)c1OC | ? | 4% | ? | -2%
Cc1cc(C(=O)Cn2ncc(Cl)c(Cl)c2=O)c(C)n1CC(F)(F)F | 3.7µM* | 4% | 4.6µM* | -3%
O=C(CN(C1CCCCC1)S(=O)(=O)c1ccccc1)N1CCCC1 | -7% | 0% | -30% | 0%
O=C(N[C@@H](Cc1ccccc1)C(=O)OCc1ccccc1)c1nc[nH]c1C(=O)NCc1ccccc1 | ? | 8% | 18µM* | -11%
Cn1cnc(S(=O)(=O)Nc2ccc(OC(F)(F)F)cc2)c1 | 0% | -2% | 5% | -2%
CN(Cc1ccccc1)C(=O)c1ccc2c(c1)OCO2 | -6% | 3% | 4% | -3%
Oc1ccc(Cl)cc1/C=C/c1ccc2cccc(O)c2n1 | 26µM* | 11% | ? | ·
O=C(O)c1cc(N2C(=O)C=CC2=O)cc(N2C(=O)C=CC2=O)c1 | 0% | · | -2% | -3%
Cc1ccc2nc(/C(C#N)=C/c3cn[nH]c3-c3ccc(F)cc3)[nH]c2c1 | 18µM* | 4% | ? | -13%
O=C(NCCc1ccccc1F)C1CCCN(c2nc3ccccc3s2)C1 (centres undefined) | ? | 0% | -13% | ·
Nc1cc(S(=O)(=O)N2CCCCC2)ccc1Oc1ccc(Cl)cc1 | 8.2µM* | 5% | ? | -8%
CN1OC[C@@H]2CN(C(=S)NCCc3ccccc3)[C@H](c3ccc(-n4ccnc4)cc3)C[C@@H]21 | -26% | · | -23% | 2%
Cc1ccc2c(c1)N(C(=O)CCC(=O)N1CCOCC1)CC(C)O2 (centres undefined) | -5% | · | -1% | 1%
CN1c2cc(Cl)ccc2-c2nc(SCC(=O)Nc3ccc(F)cc3F)ncc2S1(=O)=O | 16µM* | -5% | 23µM* | -18%
O=C(CSC1=NCCN1)NC1CCCCCC1 | 18µM* | 2% | ? | 2%
Cc1ccc(Cl)cc1Nc1nn2c(=O)c3ccc(C(=O)NCc4ccc(F)cc4)cc3nc2s1 | 4.6µM* | 3% | 2.1µM* | 11%
COC(=O)C1CCN(Cc2ccc3c(c2)CN(C(=O)c2cc(C)on2)CCO3)CC1 | -18% | · | 10%[9.04 µM] | ·
O=c1cc2c(c(-c3ccccc3)n1Cc1ccccc1)[C@H](CCO)NC2 | 4% | · | -10% | -17%
Oc1ccc2ccccc2c1/C=N/c1nc2c(s1)CCCC2 | 29µM* | 4% | ? | -6%
O=C1CC(C(=O)O)C(c2ccccc2)c2ccccc21 (centres undefined) | -16% | · | 0% | ·
CCCCN(C)C(=O)C1CCCN(c2ncnc3onc(-c4ccc(F)cc4)c23)C1 (centres undefined) | 23µM* | 3% | 15µM* | 1%
Cc1ccc(C)n1-c1nnc(N2CCCC(C(=O)NCc3ccc(F)cc3)C2)s1 (centres undefined) | 8.2µM* | 3% | 18µM* | 0%
COc1cc(/C=C2/SC(=Nc3ccc(O)cc3)NC2=O)ccc1O | 0.65µM* | 6% | 1µM* | 0%
